Source: PubChem BioAssay (NCATS)
Inconclusive results are not listed. The source made the active and inactive calls. Calls follow the shape of the dose curve; as a rule, active = well fitted inhibition curve with a large enough effect; inconclusive = small, poorly fitted or top-dose-only effect; inactive = flat fitted curve, though single readings scatter.

Key:
Test in all cases: qHTS profiling for inhibitors of Plasmodium falciparum proliferation (AID 504749); also: nearly all actives have a fitted effect of over 60% in size
Conditions in all cases: P. falciparum in erythrocytes, SYBR Green DNA, 72 h; series mostly up to 28.7 µM
AA1029 = test system: AA1029
In short: (§1)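 P. falciparum-infected erythrocytes (0.3% parasitemia, 2.5% hematocrit final) were exposed to compounds for 72 h at 37 C in 5% CO2, then lysed with SYBR Green buffer overnight at room temperature; parasite DNA fluorescence was normalized to artemisinin and DMSO controls.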

ATS95 = test system: ATS95
In short: as §1

C2A = test system: C2A
In short: as §1

CP211 = test system: CP211
In short: as §1

CP215 = test system: CP215
In short: as §1

CP217 = test system: CP217
In short: as §1

CP250 = test system: CP250
In short: as §1

CP252 = test system: CP252
In short: as §1

CP256 = test system: CP256
In short: as §1

CP260 = test system: CP260
In short: as §1

CP262 = test system: CP262
In short: as §1

CP265 = test system: CP265
In short: as §1

CP291 = test system: CP291
In short: as §1

CP315 = test system: CP315
In short: as §1

Dd2 = test system: Dd2
In short: as §1

FAB9 = test system: FAB9
In short: as §1

ICS = test system: ICS
In short: as §1

N140 = test system: N140
In short: as §1

SC27B = test system: SC27B
In short: as §1

TAB165 = test system: TAB165
In short: as §1

Measured: Potency

CC1CCC(C(C)C)C(O)C1 (stereo not given)
inactive: all assays above

O=c1ccn(C2OC(COP(=O)(O)OC3C(CO)OC(n4ccc(=O)[nH]c4=O)C3O)C(O)C2O)c(=O)[nH]1 (stereo not given)
inactive: all assays above

CC(=O)NC[C@@H]1CN(c2ccc(N3CCOCC3)c(F)c2)C(=O)O1
inactive: all assays above

CC(O)C(N)C(=O)O (stereo not given)
inactive: all assays above

CCCCCCCCCCCCCCCC(=O)OCC(COP(=O)(O)OCC[N+](C)(C)C)OC(=O)CCCCCCCCCCCCCCC (stereo not given)
inactive: all assays above

C[C@]12CC[C@@H]3c4ccc(O)cc4CC[C@H]3[C@@H]1C[C@H](O)C2O (stereo not given in full)
inactive: all assays above

CNC1C(O)C(OC2C(N)CC(N)C(OC3OC(CN)=CCC3N)C2O)OCC1(C)O (stereo not given)
inactive: all assays above

C=CCn1c(=O)n(C2OC(CO)C(O)C2O)c2nc(N)[nH]c(=O)c21 (stereo not given)
inactive: all assays above

Cc1cn([C@H]2CC(F)[C@@H](CO)O2)c(=O)[nH]c1=O (stereo not given in full)
inactive: all assays above

O=C1[C@@H]2C[C@@H]3C[C@H]1C[C@@](O)(C3)C2
inactive: all assays above

CC1(C)SC2C(NC(=O)C(C(=O)O)c3ccccc3)C(=O)N2C1C(=O)O (stereo not given)
inactive: all assays above

OCC1O[C@H](O[C@H]2C(O)C(O)C(O)O[C@@H]2CO)C(O)C(O)C1O (stereo not given in full)
inactive: all assays above
